# Source: PubChem BioAssay (EPA / NIEHS)
# Records with an inconclusive call do not appear. The source made the active and inactive calls. Rule for the calls: active = hit-call score of the fitted dose curve at least 0.9, where 1 is the maximum; inconclusive = response in the unintended direction; inactive = score below 0.9.
# Tests used:
# [1] = molecular target: Adra2b (gene 24174) (UniProt P19328); test: NVS_GPCR_rmAdra2B: NovaScreen (NVS) G Protein-Coupled Receptor Assay for hybird cells Adrenergic, Alpha 2B Receptor (Adra2B) (AID 2283306)
# Sequence of Adra2b (gene 24174) (P19328 whole entry, looked up): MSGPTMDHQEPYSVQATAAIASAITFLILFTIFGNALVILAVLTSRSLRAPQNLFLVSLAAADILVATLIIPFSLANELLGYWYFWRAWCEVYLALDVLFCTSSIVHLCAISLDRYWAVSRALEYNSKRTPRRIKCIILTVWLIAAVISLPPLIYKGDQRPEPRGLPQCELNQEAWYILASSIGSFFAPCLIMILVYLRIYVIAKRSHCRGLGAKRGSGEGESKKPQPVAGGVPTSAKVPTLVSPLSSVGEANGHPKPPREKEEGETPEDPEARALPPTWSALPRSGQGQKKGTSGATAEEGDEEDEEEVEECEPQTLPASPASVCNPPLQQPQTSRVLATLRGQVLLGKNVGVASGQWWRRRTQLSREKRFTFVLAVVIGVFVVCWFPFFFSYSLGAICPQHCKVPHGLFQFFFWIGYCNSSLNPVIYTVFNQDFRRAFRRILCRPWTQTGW
# How it was run: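 Compounds screened first at 25 uM in duplicate, with actives followed up in concentration-response; specific radioligand displacement from hybrid neuroglioma/blastoma cell membrane preparations measured by filter scintillation counting after 1 h, normalized to DMSO.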
# [2] = molecular target: rat Adrenergic Receptor, Alpha 2 (Adra2), Non-selective Binding, Adra2a (gene 25083) (UniProt P22909); test: NVS_GPCR_rAdra2_NonSelective: NovaScreen (NVS) G Protein-Coupled Receptor Assay for rat Adrenergic Receptor, Alpha 2 (Adra2), Non-selective Binding (AID 2283299)
# Sequence of rat Adrenergic Receptor, Alpha 2 (Adra2), Non-selective Binding, Adra2a (gene 25083) (P22909 whole entry, looked up): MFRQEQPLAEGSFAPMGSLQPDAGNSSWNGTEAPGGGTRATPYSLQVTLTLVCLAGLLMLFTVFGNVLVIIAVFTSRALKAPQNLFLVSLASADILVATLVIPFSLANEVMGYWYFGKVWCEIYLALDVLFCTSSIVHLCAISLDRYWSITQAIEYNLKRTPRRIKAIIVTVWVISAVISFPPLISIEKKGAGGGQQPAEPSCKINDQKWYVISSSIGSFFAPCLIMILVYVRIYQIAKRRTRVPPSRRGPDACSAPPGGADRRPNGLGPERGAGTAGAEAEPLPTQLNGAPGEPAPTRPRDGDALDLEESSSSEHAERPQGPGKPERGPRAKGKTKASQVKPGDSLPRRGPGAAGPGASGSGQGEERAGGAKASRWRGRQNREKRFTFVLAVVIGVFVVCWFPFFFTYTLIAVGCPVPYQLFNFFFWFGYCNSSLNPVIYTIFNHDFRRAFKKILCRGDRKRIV
# How it was run: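 Filter-based scintillation counting of radioligand binding to rat cortical membrane receptors, measured 1.25 hours post-dosing; loss of signal versus DMSO indicates displacement. Initial single-concentration duplicate at 25 uM, then concentration series.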
# [3] = molecular target: rat Adrenergic, Alpha 1A Receptor (Adra1A), Adra1a (gene 29412) (UniProt P43140); test: NVS_GPCR_rAdra1A: NovaScreen (NVS) G Protein-Coupled Receptor Assay for rat Adrenergic, Alpha 1A Receptor (Adra1A) (AID 2283296)
# Sequence of rat Adrenergic, Alpha 1A Receptor (Adra1A), Adra1a (gene 29412) (P43140 whole entry, looked up): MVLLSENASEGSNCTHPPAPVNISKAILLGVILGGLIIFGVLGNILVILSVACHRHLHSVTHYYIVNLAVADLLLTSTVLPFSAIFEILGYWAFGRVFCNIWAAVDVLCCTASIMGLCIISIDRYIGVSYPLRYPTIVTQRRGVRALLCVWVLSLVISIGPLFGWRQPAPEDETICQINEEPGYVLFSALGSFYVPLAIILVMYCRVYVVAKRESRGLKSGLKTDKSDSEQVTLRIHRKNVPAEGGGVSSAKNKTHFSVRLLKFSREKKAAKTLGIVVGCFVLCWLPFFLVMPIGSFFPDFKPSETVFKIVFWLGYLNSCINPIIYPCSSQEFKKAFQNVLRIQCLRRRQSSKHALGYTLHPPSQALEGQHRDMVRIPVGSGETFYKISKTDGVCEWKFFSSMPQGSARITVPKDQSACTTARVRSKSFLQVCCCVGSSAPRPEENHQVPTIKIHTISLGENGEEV
# Description: NVS_GPCR_rAdra1A is a biochemical, single-readout assay that uses extracted gene-proteins from Rat cortical membranes (pretreated with chlorethyl clonidine-CEC) in a tissue-based cell-free assay. Measurements were taken 1 hour after chemical dosing in a 48-well plate.NVS_GPCR_rAdra1A is one of one assay component(s) measured or calculated from the NVS_GPCR_rAdra1A assay. It is designed to make measurements of radioligand binding, a form of binding reporter, as detected with scintillation counting signals by Filter-based radiodetection technology.Data from the assay component NVS_GPCR_rAdra1A was analyzed into 1 assay endpoint. This assay endpoint, NVS_GPCR_rAdra1A, was analyzed in the positive analysis fitting direction relative to DMSO as the negative control and baseline of activity. Using a type of binding reporter, loss-of-signal activity can be used to understand changes in the binding as they relate to the gene Adra1a. Furthermore, this assay endpoint can be referred to as a primary readout, because the performed assay has only produced 1 assay endpoint. To generalize the intended target to other relatable targets, this assay endpoint is annotated to the gpcr intended target family, where the subfamily is rhodopsin-like receptor.
# Binding assays used specific radioligands (tritiated, iodinated) with non-radioactive competitive displacement ligands in agonist or antagonist protocols (as indicated) and various reference compounds and inhibitors to titrate specific binding to receptors and transporters. Most enzyme assays (CYPs, kinases, phosphatases, proteases, HDACs) used recombinant protein and specific substrates (fluorescence mostly, some colorimetric and radioactive) and inhibitors, followed by a biochemical separation of substrate and product. All assays for the biochemical HTS were initially run in duplicate at a single concentration (10 uM for CYP450 assays and 25 uM for all others). […] Each assay was run with positive and negative controls, and concurrent controls on every plate. […]
# [4] = tested on: rat Adrenergic, Alpha 1B Receptor (Adra1B), gene 24173; test: NVS_GPCR_rAdra1B: NovaScreen (NVS) G Protein-Coupled Receptor Assay for rat Adrenergic, Alpha 1B Receptor (Adra1B) (AID 2283297)
# How it was run: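 Filter-binding radioligand competition on membranes from rat liver, read after 1 h by scintillation counting. Single-concentration duplicate screen at 25 uM, followed by concentration-response on actives, normalised to DMSO.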
# [5] = molecular target: rat Gamma-Aminobutyric Acid Type B Receptor (GABBR), Gabbr1 (gene 81657) (UniProt Q9Z0U4); test: NVS_GPCR_rGABBR: NovaScreen (NVS) G Protein-Coupled Receptor Assay for rat Gamma-Aminobutyric Acid Type B Receptor (GABBR) (AID 2283301)
# How it was run: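 Rat cortical membrane preparation, competitive radioligand binding for 1 h with filtration and scintillation readout. Actives from duplicate single-point 25 uM screening proceeded to concentration series with 50 uM top concentration.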
# [6] = molecular target: rat Histamine Receptor (H3), Hrh3 (gene 85268) (UniProt Q9QYN8); test: NVS_GPCR_rH3: NovaScreen (NVS) G Protein-Coupled Receptor Assay for rat Histamine Receptor (H3) (AID 2283303)
# Sequence of rat Histamine Receptor (H3), Hrh3 (gene 85268) (Q9QYN8 whole entry, looked up): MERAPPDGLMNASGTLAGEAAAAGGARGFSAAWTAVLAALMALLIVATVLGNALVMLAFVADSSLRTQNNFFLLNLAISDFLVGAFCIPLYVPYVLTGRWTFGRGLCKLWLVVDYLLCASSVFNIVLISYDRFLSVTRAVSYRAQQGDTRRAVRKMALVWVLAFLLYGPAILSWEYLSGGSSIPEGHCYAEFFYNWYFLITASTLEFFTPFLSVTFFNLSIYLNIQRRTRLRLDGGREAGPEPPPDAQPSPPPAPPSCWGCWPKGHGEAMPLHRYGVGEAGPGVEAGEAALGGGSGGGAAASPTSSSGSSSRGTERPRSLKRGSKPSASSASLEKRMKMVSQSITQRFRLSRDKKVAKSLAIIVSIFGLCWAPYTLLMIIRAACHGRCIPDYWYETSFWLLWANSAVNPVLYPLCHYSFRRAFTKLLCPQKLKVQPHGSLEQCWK
# Description: (§1) NVS_GPCR_rH3 is a biochemical, single-readout assay that uses extracted gene-proteins from Rat forebrain membranes in a tissue-based cell-free assay. Measurements were taken 1 hour after chemical dosing in a 48-well plate.NVS_GPCR_rH3 is one of one assay component(s) measured or calculated from the NVS_GPCR_rH3 assay. It is designed to make measurements of radioligand binding, a form of binding reporter, as detected with scintillation counting signals by Filter-based radiodetection technology.Data from the assay component NVS_GPCR_rH3 was analyzed into 1 assay endpoint. This assay endpoint, NVS_GPCR_rH3, was analyzed in the positive analysis fitting direction relative to DMSO as the negative control and baseline of activity. […] Furthermore, this assay endpoint can be referred to as a primary readout, because the performed assay has only produced 1 assay endpoint. […]
# (§2) Binding assays used specific radioligands (tritiated, iodinated) with non-radioactive competitive displacement ligands in agonist or antagonist protocols (as indicated) and various reference compounds and inhibitors to titrate specific binding to receptors and transporters. Most enzyme assays (CYPs, kinases, phosphatases, proteases, HDACs) used recombinant protein and specific substrates (fluorescence mostly, some colorimetric and radioactive) and inhibitors, followed by a biochemical separation of substrate and product. […]
# [7] = molecular target: Metabotropic glutamate receptor 1 (Rattus norvegicus) (UniProt P23385); test: NVS_GPCR_rmMGluR1: NovaScreen (NVS) G Protein-Coupled Receptor Assay for rat Glutamate Metabotropic Receptor 1 (MGluR1) (AID 2283305)
# Sequence of Metabotropic glutamate receptor 1 (Rattus norvegicus) (P23385 whole entry, looked up): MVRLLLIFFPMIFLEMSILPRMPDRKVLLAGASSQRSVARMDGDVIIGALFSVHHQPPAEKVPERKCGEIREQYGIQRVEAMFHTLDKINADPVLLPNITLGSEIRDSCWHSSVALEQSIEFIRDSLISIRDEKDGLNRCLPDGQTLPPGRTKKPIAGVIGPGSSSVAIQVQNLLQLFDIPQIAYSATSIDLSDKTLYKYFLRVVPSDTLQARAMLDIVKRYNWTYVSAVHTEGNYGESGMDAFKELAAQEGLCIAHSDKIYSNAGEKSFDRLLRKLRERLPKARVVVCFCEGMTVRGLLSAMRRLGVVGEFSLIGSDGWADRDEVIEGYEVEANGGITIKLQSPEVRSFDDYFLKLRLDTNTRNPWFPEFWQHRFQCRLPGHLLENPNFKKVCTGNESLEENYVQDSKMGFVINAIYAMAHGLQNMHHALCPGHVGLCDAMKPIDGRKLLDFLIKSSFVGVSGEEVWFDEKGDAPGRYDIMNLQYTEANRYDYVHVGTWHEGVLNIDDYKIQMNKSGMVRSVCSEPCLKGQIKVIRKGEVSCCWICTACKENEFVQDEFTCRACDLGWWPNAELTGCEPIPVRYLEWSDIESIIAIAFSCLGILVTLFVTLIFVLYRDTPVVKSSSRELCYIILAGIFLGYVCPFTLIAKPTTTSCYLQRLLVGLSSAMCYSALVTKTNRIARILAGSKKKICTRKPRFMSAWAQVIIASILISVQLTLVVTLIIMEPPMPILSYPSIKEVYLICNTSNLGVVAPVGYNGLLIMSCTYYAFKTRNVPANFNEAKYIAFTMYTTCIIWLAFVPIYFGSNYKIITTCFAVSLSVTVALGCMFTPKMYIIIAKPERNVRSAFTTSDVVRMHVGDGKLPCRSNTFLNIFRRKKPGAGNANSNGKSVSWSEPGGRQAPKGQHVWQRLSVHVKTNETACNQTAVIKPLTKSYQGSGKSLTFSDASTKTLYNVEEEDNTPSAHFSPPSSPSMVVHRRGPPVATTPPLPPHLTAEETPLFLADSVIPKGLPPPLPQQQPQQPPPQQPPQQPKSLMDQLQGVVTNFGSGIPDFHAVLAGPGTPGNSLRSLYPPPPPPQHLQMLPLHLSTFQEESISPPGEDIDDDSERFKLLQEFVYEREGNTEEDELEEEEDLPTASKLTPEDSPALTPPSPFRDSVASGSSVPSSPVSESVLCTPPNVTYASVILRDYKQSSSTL
# How it was run: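 Binding to native receptor from rat cerebellum extract, measured as displacement of a radioligand (scintillation counting, filter separation) after 1 hour. Compounds tested at 25 uM in duplicate, then titrated to a 50 uM maximum.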
# [8] = molecular target: rat Glutamate Metabotropic Receptor 5 (MGluR5), Grm5 (gene 24418) (UniProt P31424); test: NVS_GPCR_rmMGluR5: NovaScreen (NVS) G Protein-Coupled Receptor Assay for rat Glutamate Metabotropic Receptor 5 (MGluR5) (AID 2283307)
# Sequence of rat Glutamate Metabotropic Receptor 5 (MGluR5), Grm5 (gene 24418) (P31424 whole entry, looked up): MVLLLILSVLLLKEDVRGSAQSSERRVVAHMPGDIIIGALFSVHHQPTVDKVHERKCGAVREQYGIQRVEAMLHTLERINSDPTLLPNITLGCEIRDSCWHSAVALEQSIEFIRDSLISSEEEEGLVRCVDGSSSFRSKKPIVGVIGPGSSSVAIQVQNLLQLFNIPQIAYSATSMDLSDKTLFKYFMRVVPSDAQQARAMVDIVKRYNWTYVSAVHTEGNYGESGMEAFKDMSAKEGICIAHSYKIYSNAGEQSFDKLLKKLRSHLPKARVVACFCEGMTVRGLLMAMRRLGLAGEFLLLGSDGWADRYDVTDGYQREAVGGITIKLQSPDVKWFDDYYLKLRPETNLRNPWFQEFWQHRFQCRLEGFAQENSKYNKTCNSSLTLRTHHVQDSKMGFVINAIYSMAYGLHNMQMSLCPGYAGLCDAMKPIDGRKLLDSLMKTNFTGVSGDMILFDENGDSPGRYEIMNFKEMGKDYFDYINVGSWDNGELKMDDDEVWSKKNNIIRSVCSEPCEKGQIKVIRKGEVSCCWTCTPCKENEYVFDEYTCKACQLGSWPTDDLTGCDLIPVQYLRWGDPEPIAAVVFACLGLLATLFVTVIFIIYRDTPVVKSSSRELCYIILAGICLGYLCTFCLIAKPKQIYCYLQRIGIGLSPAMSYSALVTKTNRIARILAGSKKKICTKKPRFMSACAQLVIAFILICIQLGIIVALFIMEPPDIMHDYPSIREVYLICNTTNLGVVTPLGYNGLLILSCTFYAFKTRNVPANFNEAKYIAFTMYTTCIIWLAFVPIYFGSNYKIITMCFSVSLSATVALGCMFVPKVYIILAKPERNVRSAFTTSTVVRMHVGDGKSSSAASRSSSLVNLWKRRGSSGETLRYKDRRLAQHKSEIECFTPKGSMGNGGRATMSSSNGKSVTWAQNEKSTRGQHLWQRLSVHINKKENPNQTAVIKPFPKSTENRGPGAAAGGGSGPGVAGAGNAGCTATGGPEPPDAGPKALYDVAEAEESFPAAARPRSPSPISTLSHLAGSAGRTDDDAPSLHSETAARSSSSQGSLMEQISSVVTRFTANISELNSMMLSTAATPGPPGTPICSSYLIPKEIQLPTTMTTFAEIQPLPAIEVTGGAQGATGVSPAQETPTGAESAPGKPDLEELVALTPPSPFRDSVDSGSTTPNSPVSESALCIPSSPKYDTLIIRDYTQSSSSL
# How it was run: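 Compounds first screened in duplicate at 25 uM, then in concentration series up to 50 uM if over threshold. Radioligand displacement on rat whole-brain membranes, filtration and scintillation counting after 1.5 h; binding loss relative to DMSO.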
# [9] = molecular target: rat Adrenergic Receptor, Beta (Adrb), Non-selective Binding, Adrb1 (gene 24925) (UniProt P18090); test: NVS_GPCR_rAdrb_NonSelective: NovaScreen (NVS) G Protein-Coupled Receptor Assay for rat Adrenergic Receptor, Beta (Adrb), Non-selective Binding (AID 2283298)
# How it was run: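 Rat cortical membranes incubated 1 h with beta-adrenergic radioligand and test chemical; bound ligand measured by filtration and scintillation counting. Screen at 25 uM duplicate, then concentration series with 50 uM maximum; loss of signal versus DMSO.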
# [10] = molecular target: rat Corticotropin Releasing Factor Receptor (CRF), Crhr1 (gene 58959) (UniProt P35353); test: NVS_GPCR_rCRF: NovaScreen (NVS) G Protein-Coupled Receptor Assay for rat Corticotropin Releasing Factor Receptor (CRF) (AID 2283300)
# Sequence of rat Corticotropin Releasing Factor Receptor (CRF), Crhr1 (gene 58959) (P35353 whole entry, looked up): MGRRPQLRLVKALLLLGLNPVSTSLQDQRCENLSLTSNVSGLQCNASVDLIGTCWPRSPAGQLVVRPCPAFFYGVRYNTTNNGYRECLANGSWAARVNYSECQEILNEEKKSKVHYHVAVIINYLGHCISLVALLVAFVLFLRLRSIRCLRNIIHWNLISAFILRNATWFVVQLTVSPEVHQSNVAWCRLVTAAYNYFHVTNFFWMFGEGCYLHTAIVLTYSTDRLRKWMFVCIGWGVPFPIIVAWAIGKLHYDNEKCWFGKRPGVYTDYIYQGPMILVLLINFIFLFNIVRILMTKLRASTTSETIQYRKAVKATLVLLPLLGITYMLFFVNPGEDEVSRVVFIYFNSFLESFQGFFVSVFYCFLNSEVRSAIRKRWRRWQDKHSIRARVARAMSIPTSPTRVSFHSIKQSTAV
# Description: as §1, with “NVS_GPCR_rCRF” for “NVS_GPCR_rH3”, “cortical” for “forebrain”, “2 hours” for “1 hour”, “96-well plate.NVS_GPCR_rCRF” for “48-well plate.NVS_GPCR_rH3”, “[…]” for “Filter-based”, “NVS_GPCR_rCRF,” for “NVS_GPCR_rH3,”
# as §2
compound,measurement,setting,value
COc1cc(-c2ccc(N)c(OC)c2)ccc1N,AC50,[1],15.5 µM (active)
CCC(=O)C(CC(C)N(C)C)(c1ccccc1)c1ccccc1 (stereo not given),AC50,[2],12 µM (active)
same,AC50,[1],6.79 µM (active)
CCN1CCC2(CC1)COc1cc3c(cc12)N(C(=O)c1ccc(-c2ccc(-c4nnc(C)o4)cc2C)cc1)CC3,AC50,[3],16.4 µM (active)
same,AC50,[4],10.9 µM (active)
same,AC50,[2],18.6 µM (active)
same,AC50,[1],10.1 µM (active)
CC(=O)[O][Hg][c]1ccccc1,AC50,[3],25 µM (active)
same,AC50,[4],3.43 µM (active)
same,AC50,[2],3.96 µM (active)
same,AC50,[5],38.5 µM (active)
same,AC50,[6],40.2 µM (active)
same,AC50,[7],10.8 µM (active)
same,AC50,[1],11.9 µM (active)
same,outcome,[8],inactive
O=C1C2(Cl)C3(Cl)C4(Cl)C(Cl)(Cl)C5(Cl)C3(Cl)C1(Cl)C5(Cl)C24Cl (stereo not given),outcome,[5],inactive
C=C(C)C(=O)[O][Sn]([CH2]CCC)([CH2]CCC)[CH2]CCC,AC50,[3],13 µM (active)
same,AC50,[4],4.59 µM (active)
same,AC50,[9],20.5 µM (active)
same,AC50,[2],3.25 µM (active)
same,outcome,[10],inactive
same,AC50,[6],25 µM (active)
same,AC50,[7],4.13 µM (active)
same,AC50,[1],3.08 µM (active)
same,AC50,[8],18.1 µM (active)
